Laboratory results as given in PubChem BioAssay.
A number with no mark means an inactive call. Active and inactive are the calls of the source.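 Rule for the calls: active = growth inhibition above 50% at the single 2 µM test dose, taken to imply half-maximal potency below 2 µM; inactive = the rest.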

assay: antimalarial activity against Dd2 strain (AID 2302);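 note: 0% = DMSO untreated growth and 100% = chloroquine plus artemisinin killed control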; settings: P. falciparum Dd2 in RBCs, LDH growth readout, 72 h; at 2 µM; active compounds read high

Compound	growth inhibition
COc1cc(NC(=O)c2sc(-c3ccc(Cl)cc3)cc2NC(=O)c2cccc(N(C)C)c2)ccc1OCCN1CCCC1	67% (active)
O=C(Nc1ccc(F)c([N+](=O)[O-])c1)Nc1cc(C(F)(F)F)ccc1Cl	86% (active)
COc1cc(CN2CCC(C(=O)Nc3ccc(-c4cccc(C)c4)cc3)CC2)ccc1O	85% (active)
CN1CCN(c2ccnc3ccc(NC(=O)N(C)c4ccc(Cl)c(Cl)c4)cc23)CC1	85% (active)
CCCCc1ccc(C(=O)Nc2ccc3nc(N4CCN(C)CC4)cc(C)c3c2)cc1	21%
Cc1cc2nc(/N=C(\N)NC(=O)NC3CCCCC3)nc(C)c2cc1C	98% (active)
CC(C)N1CCN(C(CN2CCN(CCCOc3ccc(-c4ccccc4)cc3)CC2)c2ccc(F)cc2)CC1 (centres undefined)	100% (active)
COc1cc2nc(N(C)C)nc(Nc3ccc(OCc4ccccc4)cc3)c2cc1OC	101% (active)
COc1ccccc1-c1cc(C(=O)N2CCN(S(=O)(=O)c3ccc(C)cc3)CC2)[nH]n1	88% (active)
Cc1noc(C)c1-c1cccc(CNCc2cccc(-c3ccc(-c4nc5ccccc5[nH]4)s3)c2)c1	29%
CNC(=O)NC1=NC(C)(C)N(OCc2ccc(Cl)c(Cl)c2)C(NC(=O)NC)=N1	-3%
CSC1=NC2(CC(c3cccc(C)c3)c3cc(Cl)c(O)cc3O2)CC(C)(C)N1 (centres undefined)	73% (active)
Cc1ccc(F)c(OC2CCN(c3ccc(C(=O)NC4CC4)cn3)CC2)c1	72% (active)
Nc1cccc(CNCc2cccc(-c3ccc(-c4nc5ccc(C(F)(F)F)cc5[nH]4)cc3)c2)c1	98% (active)
